Test results from PubChem BioAssay (EPA / NIEHS).
Inconclusive results are not listed. Active and inactive are the calls of the source. How the source made its calls: active means hit-call score of the fitted dose curve at least 0.9, where 1 is the maximum; inconclusive means response in the unintended direction; inactive means score below 0.9.

How the values were obtained:
[1] = ACEA_ER_AUC_viability: ACEA Biosciences xCELLigence Real-Time Cell Analysis on Estrogen Receptor Agonism for Viability (AID 2283782);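 further: hit means loss of impedance signal meaning reduced cell growth or viability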
Method in brief: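 Viability endpoint: reduced impedance area under the curve relative to DMSO, recorded by real-time electrode sensing over ~80 h of continuous exposure. Duplicate plates of T47D in hormone-depleted medium; eight concentrations, 1:4 dilutions, 100 uM maximum.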

[2] = STM_H9_NormalizedViability: Cytotoxicity Assessment at 120 hours in the Stemina devTOX quickPredict H9 human embryonic stem cell (hESC)-based Assay (AID 2283784)
Method in brief: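 Viability endpoint: background-corrected CellTiter-Fluor RFU expressed relative to the 0.1% DMSO mean on each plate. Undifferentiated H9 cells were treated with daily re-dosing and media change, and loss of signal was fitted.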

AR (gene 367) [3] = target: AR (gene 367) (UniProt P10275); assay: ACEA_AR_antagonist_80hr: ACEA Biosciences xCELLigence Real-Time Cell Analysis on Androgen Receptor Antagonism for Proliferation (AID 2283787);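 further: 22Rv1 human prostate cancer cells with growth followed by electrical impedance; hits lower the impedance growth signal relative to DMSO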
Method in brief: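 Impedance-based real-time growth of 22Rv1 prostate cells, read 80 h after dosing. Eight concentrations, 1:4 series, top 100 uM final (0.5% DMSO), n = 2; signal decrease scored against DMSO.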

AR (gene 367) [4] = target: AR (gene 367) (UniProt P10275); assay: ACEA_AR_agonist_80hr: ACEA Biosciences xCELLigence Real-Time Cell Analysis on Androgen Receptor Agonism for Proliferation (AID 2283783);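 further: hits increase impedance growth signal above DMSO baseline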
Method in brief: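 Eight concentrations, 1:4 serial dilution from a 100 uM final top, in biological duplicate. Impedance-based real-time growth of 22Rv1 cells after overnight baseline, recorded hourly and read at 80 hours. Controls: testosterone, MG132, assay media.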

Sequence of AR (gene 367) (P10275 whole entry, looked up): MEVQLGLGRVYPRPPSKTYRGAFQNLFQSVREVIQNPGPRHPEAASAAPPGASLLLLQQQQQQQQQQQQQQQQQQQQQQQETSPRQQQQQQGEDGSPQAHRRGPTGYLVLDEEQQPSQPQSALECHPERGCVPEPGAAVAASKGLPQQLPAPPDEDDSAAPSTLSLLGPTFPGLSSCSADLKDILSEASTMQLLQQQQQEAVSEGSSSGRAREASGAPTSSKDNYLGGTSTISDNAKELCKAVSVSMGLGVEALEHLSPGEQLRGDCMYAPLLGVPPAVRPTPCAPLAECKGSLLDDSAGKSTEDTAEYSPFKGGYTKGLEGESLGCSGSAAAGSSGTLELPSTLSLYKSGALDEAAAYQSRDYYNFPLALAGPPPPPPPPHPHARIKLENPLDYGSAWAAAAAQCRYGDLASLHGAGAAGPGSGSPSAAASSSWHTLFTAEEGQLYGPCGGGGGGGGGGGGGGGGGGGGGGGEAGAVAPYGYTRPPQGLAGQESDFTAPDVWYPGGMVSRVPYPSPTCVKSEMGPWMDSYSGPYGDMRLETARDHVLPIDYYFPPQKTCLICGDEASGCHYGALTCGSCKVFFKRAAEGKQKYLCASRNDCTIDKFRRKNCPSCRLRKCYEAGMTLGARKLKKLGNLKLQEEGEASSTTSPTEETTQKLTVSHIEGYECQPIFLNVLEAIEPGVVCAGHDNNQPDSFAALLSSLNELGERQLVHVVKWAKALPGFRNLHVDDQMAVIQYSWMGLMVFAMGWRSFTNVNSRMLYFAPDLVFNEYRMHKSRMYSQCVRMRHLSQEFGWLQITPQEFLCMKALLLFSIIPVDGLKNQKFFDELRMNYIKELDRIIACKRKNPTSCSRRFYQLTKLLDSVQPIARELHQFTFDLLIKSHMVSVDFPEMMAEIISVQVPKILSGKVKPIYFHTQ

Question: Which outcome [1] does the source give for `CCCCC(C#N)(Cn1cncn1)c1ccc(Cl)cc1` (stereo not given) here?
Answer: The outcome was “inactive”.

Question: And the AC50 [2]?
Answer: The AC50 was 56 µM (active).

Question: What does the source list for `CC(C)N1C(=O)N(c2ccccc2)CSC1=NC(C)(C)C`?
Answer: AC50 [1]: 89.6 µM (active); AC50 (AR (gene 367) [3]): 50 µM (active)

Question: For `COP(=S)(OC)SCn1nnc2ccccc2c1=O`, which outcome (AR (gene 367) [4]) is on record?
Answer: The outcome was “inactive”.

Question: And the AC50 (AR (gene 367) [3])?
Answer: Its AC50 is 83.1 µM (active).

Question: With `O=C1C2CC=CCC2C(=O)N1SC(Cl)(Cl)Cl` (stereo not given) as the molecule, how does the outcome [2] read?
Answer: Its outcome is “inactive”.

Question: What does the source list for `N#Cc1c[nH]cc1-c1cccc2c1OC(F)(F)O2`?
Answer: outcome [1]: inactive; AC50 [2]: 76.4 µM (active)

Question: Which outcome [2] does the source give for `CCNP(=S)(OC)O/C(C)=C/C(=O)OC(C)C` (stereo not given) here?
Answer: The outcome was “inactive”.

Question: Which outcome [2] does the source give for `CCOP(=S)(OCC)Oc1nc(Cl)n(C(C)C)n1` here?
Answer: Its outcome is “inactive”.

Question: For `CC(C)(C)C(=O)C(Oc1ccc(Cl)cc1)n1cncn1` (stereo not given), which outcome [2] is on record?
Answer: The outcome was “inactive”.

Question: For `O=C(Nc1ccccc1-c1ccc(Cl)cc1)c1cccnc1Cl`, which outcome [1] is on record?
Answer: The outcome was “inactive”.

Question: What about the outcome [2] of the same molecule?
Answer: Its outcome is “inactive”.

Question: Which outcome [2] does the source give for `CCOc1nc(C(Cl)(Cl)Cl)ns1` here?
Answer: The outcome was “inactive”.

Question: What does the source list for `Clc1cccc(C(Cl)(Cl)Cl)n1`?
Answer: outcome [1]: inactive; outcome [2]: inactive; outcome (AR (gene 367) [3]): inactive

Question: With `CC1(C)CON(Cc2ccccc2Cl)C1=O` as the molecule, how does the outcome [2] read?
Answer: The outcome was “inactive”.

Question: Which outcome [2] does the source give for `N#CN=C1SCCN1Cc1ccc(Cl)nc1` here?
Answer: Its outcome is “inactive”.

Question: Which results are given for `Cc1cc(C)nc(Nc2ccccc2)n1`?
Answer: outcome [1]: inactive; outcome [2]: inactive

Question: Which outcome (AR (gene 367) [4]) does the source give for `Nc1c(Cl)c(F)nc(OCC(=O)O)c1Cl` here?
Answer: The outcome was “inactive”.

Question: And the outcome (AR (gene 367) [3])?
Answer: Its outcome is “inactive”.

Question: For `Cc1cnc(C2=NC(C)(C(C)C)C(=O)N2)c(C(=O)O)c1` (stereo not given), which outcome (AR (gene 367) [4]) is on record?
Answer: The outcome was “inactive”.

Question: And the outcome (AR (gene 367) [3])?
Answer: Its outcome is “inactive”.

Question: For `COc1ccc(-c2ccccc2)cc1NNC(=O)OC(C)C`, which outcome [1] is on record?
Answer: Its outcome is “inactive”.

Question: And the AC50 [2]?
Answer: The AC50 was 45.6 µM (active).

Question: What about the outcome (AR (gene 367) [3]) of the same molecule?
Answer: The outcome was “inactive”.

Question: With `CS(=O)(=O)c1ccc(C(=O)C2C(=O)CCCC2=O)c([N+](=O)[O-])c1` as the molecule, how does the outcome [2] read?
Answer: Its outcome is “inactive”.

Question: Which outcome [2] does the source give for `COc1cc(OC)nc(NC(=O)NS(=O)(=O)c2ncccc2OCC(F)(F)F)n1` here?
Answer: The outcome was “inactive”.

Question: With `CS(=O)(=O)c1cc(C(F)(F)F)ccc1C(=O)c1cnoc1C1CC1` as the molecule, how does the outcome [1] read?
Answer: The outcome was “inactive”.

Question: And the outcome [2]?
Answer: Its outcome is “inactive”.

Question: Which outcome [2] does the source give for `CC(C)C1(C)N=C(c2ncccc2C(=O)O)NC1=O` (stereo not given) here?
Answer: Its outcome is “inactive”.

Question: For `COC(=O)c1c(C(F)F)nc(C(F)(F)F)c(C2=NCCS2)c1CC(C)C`, which outcome (AR (gene 367) [3]) is on record?
Answer: Its outcome is “inactive”.

Question: With `CCOP(=O)(OCC)Oc1nc(Cl)c(Cl)cc1Cl` as the molecule, how does the AC50 [1] read?
Answer: Its AC50 is 68.3 µM (active).

Question: And the outcome (AR (gene 367) [4])?
Answer: Its outcome is “inactive”.

Question: What about the AC50 (AR (gene 367) [3]) of the same molecule?
Answer: Its AC50 is 76 µM (active).

Question: Which AC50 [1] does the source give for `CCCN(CC)CC1COC2(CCC(C(C)(C)C)CC2)O1` (stereo not given) here?
Answer: The AC50 was 81 µM (active).

Question: What about the outcome [2] of the same molecule?
Answer: Its outcome is “inactive”.
